Source: PubChem BioAssay AID1220 (Sanford-Burnham Center for Chemical Genomics, 2008)
Hit rate of the full screen: of about 190,000 compounds, about 1,300 (0.68%) were called active. Rule as the data show it: active = inhibition above about 50%; inactive = the rest. Shown is part of a subset that was picked to be rich in actives.

These compounds were tested against Mannose-6-phosphate isomerase (Homo sapiens) (UniProt P34949) (assay: MPI inhibition at elevated mannose 6-phosphate – biochemical, fluorescence intensity, high mannose 6-phosphate, primary screen (AID 1220)). Conditions: recombinant PMI enzyme, coupled fluorescence intensity; at 20 µM; stronger effect = higher value.
Mannose-6-phosphate isomerase (Homo sapiens), sequence (P34949 whole entry, looked up): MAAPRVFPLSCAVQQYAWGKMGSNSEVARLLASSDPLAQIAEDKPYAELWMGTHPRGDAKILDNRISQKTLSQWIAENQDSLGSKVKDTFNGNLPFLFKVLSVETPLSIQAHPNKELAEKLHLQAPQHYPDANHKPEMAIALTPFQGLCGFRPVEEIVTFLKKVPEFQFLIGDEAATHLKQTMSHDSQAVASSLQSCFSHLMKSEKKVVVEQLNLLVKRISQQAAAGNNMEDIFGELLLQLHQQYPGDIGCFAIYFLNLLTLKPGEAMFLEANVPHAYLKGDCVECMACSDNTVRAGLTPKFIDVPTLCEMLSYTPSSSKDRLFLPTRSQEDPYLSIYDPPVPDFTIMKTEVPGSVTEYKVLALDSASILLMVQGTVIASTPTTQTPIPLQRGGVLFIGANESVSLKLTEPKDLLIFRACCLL
In the case of `O=C(O)CCc1c(C(=O)O)[nH]c2ccccc12`, the inhibition is reported as -4.7% (inactive). For `O=[N+]([O-])c1ccc(-c2ccc(C=Nc3cccc4ccccc34)o2)cc1`, the inhibition was 70% (active). With `COc1cc(OC)c(C2CC(=O)N3CN(c4ccc(C)cc4)CSC3=C2C#N)cc1OC` (configuration not stated) the inhibition was 28.2% (inactive). With `O=C1CN(CC(=O)N2CCOCC2)c2ccccc2O1` the inhibition was 51.9% (active). For `COc1ccc(CCNC(=O)CS(=O)(=O)c2cn(CC(=O)N3CCOCC3)c3ccccc23)cc1OC`, the inhibition was 51.4% (active). `O=C(O)c1ccc2c(c1)CCC2` was tested, and the inhibition was 0.1% (inactive). `O=C(CO/N=C/c1ccc(OC(F)F)cc1)NC1CCCC1` was tested, and the inhibition was 0.6% (inactive). For `CC(C)CCN1CCN(C2CCN(c3ccc4c(c3)OCO4)CC2)CC1CCO` (configuration not stated), the inhibition was 52.3% (active). `COc1ccc(S(=O)(=O)NCCOc2ccccc2)cc1-n1cnnn1` was tested, and the inhibition was 7.4% (inactive). `C=CCc1cccc2cc(C(=O)NCc3cccnc3)c(=O)oc12` was tested, and the inhibition was 3.6% (inactive). In the case of `CCOc1cc(N2CCOCC2)c(OCC)cc1NC(=O)C(C)(C)C`, the inhibition is reported as 27.9% (inactive). For `O=C(/C=C\NCC(=O)c1ccccc1)c1ccc(F)cc1`, the inhibition was -70.8% (inactive). With `O=C(O)C1=C[C@@H](c2ccccc2)C[C@@H](OCc2ccc(CO)cc2)O1` the inhibition was -9.3% (inactive). `COc1ccc(CN2CCNC(=O)C2CC(=O)N2CCCCO2)c(OC)c1` (configuration not stated) was tested, and the inhibition was 27.5% (inactive). `COc1cc(N2CCCC2)c(OC)cc1/C=C(/C#N)c1cccc(F)c1` was tested, and the inhibition was 11.2% (inactive). With `Nc1ncc(-n2cncn2)c(-c2ccc(Cl)cc2)n1` the inhibition was 9.9% (inactive). For `CCN(CC)C(=O)NC1CC2CCCC(C1)N2Cc1ccccc1` (configuration not stated), the inhibition was -8.6% (inactive). For `C=CCNC(=S)Nc1ccccc1`, the inhibition was 9% (inactive). With `CN(C)N1C(N)=C(C#N)C(c2cccnc2)C2=C1CC(C)(C)CC2=O` (configuration not stated) the inhibition was 8.6% (inactive). With `CN1CCS/C1=C\C=C1/SC(=S)N(CC(=O)O)C1=O` the inhibition was 19.8% (inactive). In the case of `CCc1cccc(NC(=O)c2snc3c(=O)[nH]cnc23)c1`, the inhibition is reported as 7.2% (inactive). With `CCOc1ccc(OCC)c(S(=O)(=O)NNC(=O)c2c(C)nc3ccccn23)c1` the inhibition was -3.5% (inactive). For `Cc1cc(N2CCN(C)CC2)nc2ccc(NC(=S)N3CCOCC3)cc12`, the inhibition was 23.9% (inactive). In the case of `CCC(=O)NC(c1cccs1)c1ccc2cccnc2c1O` (configuration not stated), the inhibition is reported as 49.8% (inactive). For `CCN(CC)C(=O)N1c2ccccc2CC(N(CC)CC)c2ccccc21` (configuration not stated), the inhibition was -19.4% (inactive). `O=C(NCC1OCCCN1S(=O)(=O)c1cc(F)ccc1F)C(=O)NC1CCCCC1` (configuration not stated) was tested, and the inhibition was -0.8% (inactive). In the case of `CN(C)c1ccc(N/C=C/C(=O)C(C)(C)C)cc1`, the inhibition is reported as 12.9% (inactive). With `O=[N+]([O-])c1cc2c(cc1/C=N/n1cnnc1)OCO2` the inhibition was 13% (inactive). `Cc1noc(C)c1S(=O)(=O)N1CCC(C(=O)NCCN2CCC(C)CC2)CC1` was tested, and the inhibition was 7.6% (inactive). For `COc1cc(/C=C2/CCc3ccccc3C2=O)cc(OC)c1OC`, the inhibition was 23.1% (inactive). In the case of `Cc1ccc(N=C2NC(=O)c3cc([N+](=O)[O-])ccc32)cc1`, the inhibition is reported as 6.9% (inactive). `COc1ccc(C(NC(C)=O)c2cc(Cl)c3cccnc3c2O)cc1OC` (configuration not stated) was tested, and the inhibition was 55.7% (active). With `CC(OC(=O)c1cccnc1)C(=O)Nc1ccc2c(c1)OCO2` (configuration not stated) the inhibition was 2.7% (inactive). `COc1ccc(NC(=O)c2ccc(Br)o2)cc1` was tested, and the inhibition was 13.3% (inactive). With `CCn1cc(Cl)c(C(=O)Nc2nc3ccccc3n2CCN2CCCCC2)n1` the inhibition was -2.9% (inactive). `CCOC(=O)c1ccc(NC(=O)CSc2nnc(CNc3ccc(OC)cc3)n2C)cc1` was tested, and the inhibition was 53.5% (active). For `O=C(c1sc2ccccc2c1Cl)N(Cc1ccccc1Cl)C1CCS(=O)(=O)C1` (configuration not stated), the inhibition was 1.4% (inactive). For `O=C(CN1CCN(c2ccc(O)cc2)CC1)Nc1cc(S(=O)(=O)N2CCCC2)ccc1Cl`, the inhibition was 45.4% (inactive). With `COC(=O)c1ccc(CC(=O)c2c(C)cc(O)cc2O)o1` the inhibition was 50.8% (active). In the case of `CCCN1CCCc2cc(CN)ccc21`, the inhibition is reported as 50.4% (active). `COC(=O)c1nc2cc3c(cc2c(C)c1C(=O)OC)OCO3` was tested, and the inhibition was -5.6% (inactive). With `COc1cc(CN2CCC(C(=O)N3CCN(c4ccccc4F)CC3)CC2)cc(OC)c1OC` the inhibition was 9.1% (inactive). `CN(C)c1ccc(/C=C/C=N/Nc2nc(N3CCOCC3)nc(N3CCOCC3)n2)cc1` was tested, and the inhibition was 8.9% (inactive). In the case of `CCOC(=O)Cn1nc(C)n(-c2c(C)cccc2C)c1=O`, the inhibition is reported as 8.1% (inactive). In the case of `CC1CN(C(NC(=O)c2ccccc2)C(Cl)(Cl)Cl)CC(C)O1` (configuration not stated), the inhibition is reported as -6.4% (inactive). In the case of `COCCNC(=O)/C(C#N)=C/c1cc(C)n(C2CCCCC2)c1C`, the inhibition is reported as -6.4% (inactive). `Cc1nc([N+](=O)[O-])c(C(=O)OCc2ccccc2Br)n1C` was tested, and the inhibition was -9.7% (inactive). In the case of `Cn1cc(C=O)c2ccccc21`, the inhibition is reported as 8.2% (inactive). `N#CC1=C2SCN(Cc3ccccc3)CN2C(=O)CC1c1cccs1` (configuration not stated) was tested, and the inhibition was 67.2% (active). `O=C(NNC(=O)C1CC(c2cccnc2)=NO1)Nc1ccccc1F` (configuration not stated) was tested, and the inhibition was -6.2% (inactive). `COc1ccc(-c2cc(CNC(=O)CN3CCN(C)CC3)on2)cc1` was tested, and the inhibition was 20.4% (inactive). In the case of `CC(=O)C1=C(C)OC(N)=C(C#N)C1c1cccc([N+](=O)[O-])c1` (configuration not stated), the inhibition is reported as 56.7% (active). With `Cc1cc(Cl)ccc1OCCCC(=O)N1CCCCC1` the inhibition was -5.5% (inactive). With `Cc1c(Cc2ccccc2)c(=O)oc2cc(O)cc(O)c12` the inhibition was 58.5% (active). For `CCOc1ccc(NC(=S)Nc2cc(OC)c(Cl)cc2OC)cc1`, the inhibition was 24.8% (inactive). In the case of `CC(=O)N=Cc1c(C)c(C#N)c(=O)n(C)c1O`, the inhibition is reported as 53% (active). With `O=C(O)Cn1c2c(c3ccccc31)CCCC2` the inhibition was 58.5% (active). For `COC(=O)c1ccccc1NC(=O)CSc1nc(-c2ccco2)cc(C(F)(F)F)n1`, the inhibition was 12.4% (inactive). With `Cc1ccc(NC(=S)/C(=C(\[O-])c2ccc(Cl)s2)[n+]2cccc(CO)c2)cc1C` the inhibition was 10.4% (inactive). With `O=C(Nc1ccc(F)cc1)c1cccc(N2C(=O)C3C4CCC(C4)C3C2=O)c1` (configuration not stated) the inhibition was 9.3% (inactive). In the case of `Cc1ccc(N2C(=O)c3cccc(Oc4ccc(Cl)cc4)c3C2=O)c(C)c1`, the inhibition is reported as 50.4% (active). With `O=C1CN2NC(=S)N(c3ccc(Cl)cc3)C2=CN1c1ccc(Cl)cc1` the inhibition was -2.8% (inactive). In the case of `Cc1ccc2oc(=O)c(/C=C(\O)CC(C)C)nc2c1`, the inhibition is reported as 10.4% (inactive). `COc1ccc(CCNC(=O)COC(=O)/C=C/c2cc(OC)c(OC)c(OC)c2)cc1OC` was tested, and the inhibition was -0.4% (inactive). With `CCOC(=O)c1cc2occc2n1CC(=O)Nc1ccc(OC)cc1OC` the inhibition was 9% (inactive). In the case of `O=[N+]([O-])c1ccc(O)c(C=Nc2ccc3oc(Cc4ccc(Cl)cc4)nc3c2)c1`, the inhibition is reported as 61.1% (active). In the case of `COc1cc(NCCCCCCCN)c2ncccc2c1`, the inhibition is reported as 50.3% (active). With `COc1ccc(NC2SC(=O)N(CC(=O)O)C2=O)cc1` (configuration not stated) the inhibition was 12.1% (inactive). In the case of `CCOC(=O)c1c(C)oc2c1c(C(c1cccnc1)N1CCCCC1)c(O)c1ccccc12` (configuration not stated), the inhibition is reported as 26.9% (inactive). In the case of `CN(CCC#N)C(=O)COc1ccc(Br)cc1Cl`, the inhibition is reported as -5.3% (inactive). `CCN1/C(=N\N)c2cccc3cccc1c23` was tested, and the inhibition was -13% (inactive). In the case of `Cc1nn(-c2ccc(F)cc2F)c2c1-c1nc(N3CCCC3)ncc1CC2`, the inhibition is reported as 38.1% (inactive). In the case of `CCOc1ccccc1N1CC(C(=O)Nc2ccc3c(c2)OCCO3)CC1=O` (configuration not stated), the inhibition is reported as 1.4% (inactive). In the case of `COCc1c(C#N)c(NCCc2ccc(F)cc2)nc(C)c1[N+](=O)[O-]`, the inhibition is reported as 9.3% (inactive). In the case of `O=C(c1ccccc1)c1cc2c(cc1[N+](=O)[O-])OCCO2`, the inhibition is reported as 10.9% (inactive). In the case of `N#CCn1c2ccccc2c2nc3ccccc3nc21`, the inhibition is reported as 55.3% (active). `Fc1ccccc1-c1nc2ccccc2[nH]1` was tested, and the inhibition was -1.9% (inactive). For `COc1ccc(N(Cc2cc3cc(OC)ccc3[nH]c2=O)C(=O)C2CCCO2)cc1` (configuration not stated), the inhibition was 7.7% (inactive). With `Cc1ccccc1NC(=S)N1CCN(C(=O)c2ccco2)CC1` the inhibition was 5.1% (inactive). With `Oc1ccccc1NCC(O)Cn1ccc2ccccc21` (configuration not stated) the inhibition was 55.3% (active). With `CN1c2cccc3cccc(c23)N(C)C1c1cccs1` the inhibition was 58.6% (active). In the case of `O=C(N/N=C\c1ccc([N+](=O)[O-])o1)C1COc2ccccc2O1` (configuration not stated), the inhibition is reported as 21.3% (inactive). `COc1ccc(O)c(C=Nc2cc(NC(C)=O)c(Cl)cc2Cl)c1` was tested, and the inhibition was 19.4% (inactive). In the case of `COc1ccc(NC(=O)CSc2ccc(F)cc2)cc1S(=O)(=O)N1CCCCC1`, the inhibition is reported as 8.6% (inactive). In the case of `NNC(=O)COc1ncn(-c2ccccc2)n1`, the inhibition is reported as 4.5% (inactive). With `COc1ccc(N2CCN(/C(=N\S(=O)(=O)c3ccc(C)cc3)Nc3nc(C)cc(C)n3)CC2)cc1` the inhibition was -1.1% (inactive). In the case of `Cc1cc(C)nc(NC(=O)c2csnn2)c1`, the inhibition is reported as -2.9% (inactive). `CC(C)=CC(=O)N1CCCc2ccccc21` was tested, and the inhibition was 10.1% (inactive). With `O=C(COC(=O)c1ccccc1[N+](=O)[O-])c1ccc(C2CCCCC2)cc1` the inhibition was -0.8% (inactive). For `COc1ccccc1-c1nc2ccccc2nc1-c1ccccc1OC`, the inhibition was 2.8% (inactive). With `O=C(Cn1nc(C(F)(F)F)c2c1CCC2)NCc1ccc(Cl)cc1` the inhibition was -8.7% (inactive). In the case of `CONC(=O)c1cc(OCC(F)(F)F)ccc1OCC(F)(F)F`, the inhibition is reported as -7.9% (inactive). `Brc1ccc(-c2noc(COc3ccc4c(c3)CCC4)n2)o1` was tested, and the inhibition was 14% (inactive). For `Cc1ccc(NC(=S)Nc2ccc3nc(-c4ccccn4)c(-c4ccccn4)nc3c2)cc1C`, the inhibition was 63.1% (active). With `CC(NC(=O)C1CCCN(S(=O)(=O)c2cnc[nH]2)C1)c1ccccc1` (configuration not stated) the inhibition was -0.1% (inactive). `COC(=O)C(N)Cc1ccc(O)cc1` (configuration not stated) was tested, and the inhibition was -2.8% (inactive). For `Cc1cccc(N2CCC(N3CCN(C4CCCCC4)C(CCO)C3)CC2)c1C` (configuration not stated), the inhibition was 22.8% (inactive).
